Assay results from PubChem BioAssay (NCI).
Compounds without any hit were thinned out: in the full panel of roughly 79,000, 15% have a hit. Calls of active or inactive are those of the source. Rule as the data show it: active = growth inhibition above about 70%; inactive = the rest. Where a SMILES comes first, the peptide text is derived from it. The star is where a group is joined. Fmoc = O=C(OCC1c2ccccc2-c2ccccc21)*; OBn = c1ccc(CO*)cc1; tBu = CC(C)(C)*

assay: NCI Yeast Anticancer Drug Screen. Data for the rad50 strain (AID 155);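 also: 0% = growth of vehicle-only cultures of the same strain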; details: S. cerevisiae rad50 strain growth inhibition; at 50.0 µM; stronger effect = higher value
Summary of the method: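 Vehicle-treated cultures provide the reference for the growth inhibition reported for compound-exposed, repair-deficient yeast.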

Row | Compound | growth inhibition
1 | Nc1nc(Cl)c2nc(Cl)n(C3OC(CO)C(O)C3O)c2n1 (stereo not given) | -7.1% (inactive)
2 | COc1ccc2nc3cc(Cl)ccc3c(NCCCNCCCNc3c4ccc(Cl)cc4nc4ccc(OC)cc34)c2c1 | -10.3% (inactive)
3 | CCCCCCCCCCCCCCCc1cc(=O)n(-c2ccc(NC(C)=O)cc2)n1C | -2% (inactive)
4 | Cc1cccc([N+](=O)[O-])c1C | 13.7% (inactive)
5 | CCOC(=O)c1c2ccc(/C=C/c3ccccc3)ccc-2c(C(=O)OCC)c1N | -16.6% (inactive)
6 | CN1CCC(CC(O)(c2ccccc2)C2CCCCC2)C1 (stereo not given) | -5.9% (inactive)
7 | Nc1ncnc2c1ncn2C1OC(C(=O)OCCO)C(O)C1O (stereo not given) | -16.6% (inactive)
8 | O=C1CCC(c2n[nH]c(=S)o2)N1 (stereo not given) | -2.8% (inactive)
9 | CN(C)c1nc(Cl)nc2nc(Cl)[nH]c12 | -10.9% (inactive)
10 | OCCN(CCO)c1ccc(-n2cnc3c(=S)nc[nH]c32)cc1 | -3.1% (inactive)
11 | Cc1cccc(C)c1NC(=O)C(=O)Cc1nc2ccccc2s1 | -12.1% (inactive)
12 | CC(=O)c1ccc([C@H](O)[C@H](CO)NC(=O)C(Cl)Cl)cc1 | -1.1% (inactive)
13 | CCOC(OCC)/C(C)=N/N(C)C | 5.05% (inactive)
14 | CN(C)CCCCCCNCCC#N | 21.2% (inactive)
15 | CCOC(=O)c1[nH]n(-c2ccccc2)c(=O)c1/C=N/C(=S)Nc1c(CC)cccc1CC | -18.1% (inactive)
16 | COc1cc(C2c3cc4c(cc3OC(N3CCCCC3)C2C)OCO4)cc(OC)c1O (stereo not given) | 1.45% (inactive)
17 | O=C(O)CNC(=O)NNc1ccccc1 | -4.75% (inactive)
18 | CC(OC(C)(C)C)C(NC(=O)OCC1c2ccccc2-c2ccccc21)C(=O)NC(Cc1ccccc1)C(=O)OCc1ccccc1 (stereo not given) (Fmoc-Thr(tBu)-Phe-OBn; configuration not given here) | -32.2% (inactive)
19 | CCCCC(=O)OC[n+]1ccc2c(C)c3[nH]c4ccc(OC)cc4c3c(C)c2c1 | 87.9% (active)
20 | C=CCc1cccc(C)c1O | 18.9% (inactive)

Row | Compound | growth inhibition
21 | CCOC(=O)CNC(=O)C(=[N+]=[N-])C(=O)COc1ccc(Cl)cc1Cl | 3.4% (inactive)
22 | O=C(CNS(=O)(=O)c1ccccc1)c1ccc(Cl)cc1Cl | 31.6% (inactive)
23 | COc1cc(-c2ccc(N=Nc3ccc(N)nc3N)c(OC)c2)ccc1N=Nc1ccc(N)nc1N | 6.9% (inactive)
24 | OC1COc2c3ccccc3nn2C1 (stereo not given) | -1.35% (inactive)
25 | Cc1cc(CC(N)C(=O)O)ccc1O (stereo not given) | -0.65% (inactive)
26 | CC1=CC[C@H]2C(C)=CC[C@@H](C(C)C)[C@@H]2C1 | 10.4% (inactive)
27 | CCCCCCCCCCCCCCCCCC[N+]1(C)CCOCC1 | 99.2% (active)
28 | NC1C(O)C(N)C(O)C(O)C1O (stereo not given) | 3.3% (inactive)
29 | O=C1CC(c2ccccc2)Oc2ccccc21 (stereo not given) | -24.5% (inactive)
30 | CC1CSC(C)(C)C(=O)N1 (stereo not given) | 16.2% (inactive)
31 | Nc1cccc(S(N)(=O)=O)c1 | 10.4% (inactive)
32 | Cc1nc2ccccc2c(=O)n1NC(=S)Nc1cccc(Cl)c1 | 7.35% (inactive)
33 | CCOC(=O)c1ccc(NC=O)cc1 | 4.1% (inactive)
34 | C/C(=N\O)c1sc(-n2nc(-c3ccccc3)cc2-c2ccccc2)nc1C | 13.7% (inactive)
35 | O=C(O)CCN1C(=S)CSC1=S | -5.35% (inactive)
36 | COc1cc(-c2[nH]ncc2CCCC(=O)Nc2ccccc2[N+](=O)[O-])ccc1O | 20.9% (inactive)
37 | CN(C)CC1CCC/C(=C\c2ccc(N(C)C)cc2)C1=O (stereo not given) | -18.6% (inactive)
38 | COc1ccc(C2NCCCC2c2ccccc2)cc1 (stereo not given) | -46.3% (inactive)
39 | CCOc1c(Cl)c(Cl)c(Cl)c(Cl)c1Cl | -9.8% (inactive)
40 | CCOC(=O)C(Cc1cc(C)c(O)c(I)c1)NC(C)=O (stereo not given) | -18.4% (inactive)

assay: NCI Yeast Anticancer Drug Screen. Data for the mec2-1 strain (AID 157); details: S. cerevisiae mec2-1 strain, at 50.0 µM, stronger effect = higher value
Summary of the method: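 Cells of the genetically defined mec2-1 yeast strain are incubated with test compound. Inhibition of growth is calculated against vehicle-treated controls.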

Row | Compound | growth inhibition
41 | Nc1nc(Cl)c2nc(Cl)n(C3OC(CO)C(O)C3O)c2n1 (stereo not given) | 1.75% (inactive)
42 | COc1ccc2nc3cc(Cl)ccc3c(NCCCNCCCNc3c4ccc(Cl)cc4nc4ccc(OC)cc34)c2c1 | -16.5% (inactive)
43 | CCCCCCCCCCCCCCCc1cc(=O)n(-c2ccc(NC(C)=O)cc2)n1C | -23.8% (inactive)
44 | Cc1cccc([N+](=O)[O-])c1C | -10.4% (inactive)
45 | CCOC(=O)c1c2ccc(/C=C/c3ccccc3)ccc-2c(C(=O)OCC)c1N | -7.25% (inactive)
46 | CN1CCC(CC(O)(c2ccccc2)C2CCCCC2)C1 (stereo not given) | -14.1% (inactive)
47 | Nc1ncnc2c1ncn2C1OC(C(=O)OCCO)C(O)C1O (stereo not given) | -19.8% (inactive)
48 | O=C1CCC(c2n[nH]c(=S)o2)N1 (stereo not given) | 22.7% (inactive)
49 | CN(C)c1nc(Cl)nc2nc(Cl)[nH]c12 | 3.15% (inactive)
50 | OCCN(CCO)c1ccc(-n2cnc3c(=S)nc[nH]c32)cc1 | -3% (inactive)
51 | Cc1cccc(C)c1NC(=O)C(=O)Cc1nc2ccccc2s1 | -0.45% (inactive)
52 | CC(=O)c1ccc([C@H](O)[C@H](CO)NC(=O)C(Cl)Cl)cc1 | 0.45% (inactive)
53 | CCOC(OCC)/C(C)=N/N(C)C | 8.95% (inactive)
54 | CN(C)CCCCCCNCCC#N | -27.8% (inactive)
55 | CCOC(=O)c1[nH]n(-c2ccccc2)c(=O)c1/C=N/C(=S)Nc1c(CC)cccc1CC | -29.2% (inactive)
56 | COc1cc(C2c3cc4c(cc3OC(N3CCCCC3)C2C)OCO4)cc(OC)c1O (stereo not given) | -14.3% (inactive)
57 | O=C(O)CNC(=O)NNc1ccccc1 | -7.6% (inactive)
58 | CC(OC(C)(C)C)C(NC(=O)OCC1c2ccccc2-c2ccccc21)C(=O)NC(Cc1ccccc1)C(=O)OCc1ccccc1 (stereo not given) (Fmoc-Thr(tBu)-Phe-OBn; configuration not given here) | -7.7% (inactive)
59 | CCCCC(=O)OC[n+]1ccc2c(C)c3[nH]c4ccc(OC)cc4c3c(C)c2c1 | 91.8% (active)
60 | C=CCc1cccc(C)c1O | -16.1% (inactive)

Row | Compound | growth inhibition
61 | CCOC(=O)CNC(=O)C(=[N+]=[N-])C(=O)COc1ccc(Cl)cc1Cl | -9% (inactive)
62 | O=C(CNS(=O)(=O)c1ccccc1)c1ccc(Cl)cc1Cl | 36.2% (inactive)
63 | COc1cc(-c2ccc(N=Nc3ccc(N)nc3N)c(OC)c2)ccc1N=Nc1ccc(N)nc1N | -3.9% (inactive)
64 | OC1COc2c3ccccc3nn2C1 (stereo not given) | 2.85% (inactive)
65 | Cc1cc(CC(N)C(=O)O)ccc1O (stereo not given) | 7.05% (inactive)
66 | CC1=CC[C@H]2C(C)=CC[C@@H](C(C)C)[C@@H]2C1 | 6.05% (inactive)
67 | CCCCCCCCCCCCCCCCCC[N+]1(C)CCOCC1 | 99.5% (active)
68 | NC1C(O)C(N)C(O)C(O)C1O (stereo not given) | 20.4% (inactive)
69 | O=C1CC(c2ccccc2)Oc2ccccc21 (stereo not given) | -58.1% (inactive)
70 | CC1CSC(C)(C)C(=O)N1 (stereo not given) | 14.8% (inactive)
71 | Nc1cccc(S(N)(=O)=O)c1 | -5.65% (inactive)
72 | Cc1nc2ccccc2c(=O)n1NC(=S)Nc1cccc(Cl)c1 | -35.3% (inactive)
73 | CCOC(=O)c1ccc(NC=O)cc1 | 7.35% (inactive)
74 | C/C(=N\O)c1sc(-n2nc(-c3ccccc3)cc2-c2ccccc2)nc1C | 4.2% (inactive)
75 | O=C(O)CCN1C(=S)CSC1=S | -18.4% (inactive)
76 | COc1cc(-c2[nH]ncc2CCCC(=O)Nc2ccccc2[N+](=O)[O-])ccc1O | -2.75% (inactive)
77 | CN(C)CC1CCC/C(=C\c2ccc(N(C)C)cc2)C1=O (stereo not given) | -44.9% (inactive)
78 | COc1ccc(C2NCCCC2c2ccccc2)cc1 (stereo not given) | -29.4% (inactive)
79 | CCOc1c(Cl)c(Cl)c(Cl)c(Cl)c1Cl | 3.95% (inactive)
80 | CCOC(=O)C(Cc1cc(C)c(O)c(I)c1)NC(C)=O (stereo not given) | -1.1% (inactive)
